Results published in PubChem BioAssay (NCI).
The panel holds about 83,000 compounds, 20% with a hit somewhere; the sample as a whole holds those more often.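 Negative percent growth values reflect cell death: -40 means 40% of the cells present at the start died, and -100 means all died.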 The source made the active and inactive calls. The calls were made as follows: active = growth percent below 10; inactive = the rest.

How the values were obtained:
Test in all cases: NCI-60 one-dose screen, 48 h (100 = growth as untreated, 0 = no growth, -100 = all killed)
Details in all cases: 10 µM unless noted
[1] = tested on: T-47D breast
[2] = tested on: BT-549 breast
[3] = tested on: MDA-MB-435 melanoma
[4] = tested on: SW-620 colon
[5] = tested on: MCF7 breast
[6] = tested on: HCT-116 colon
[7] = tested on: HCC-2998 colon
[8] = tested on: KM12 colon

Measured: growth

COc1ccc(/C=C\c2cc(OC)c(OC)c(OC)c2)c(NS(=O)(=O)c2ccc(C(C)(C)C)cc2)c1O
active: [3] -17%
inactive: [1] 72.2% | [2] 37.7% | [4] 31.7% | [5] 10.1% | [6] 13.4% | [7] 19.5% | [8] 12.1%

C=C1C(=O)O[C@H]2[C@H]1CC/C(Cn1cc(-c3ccc(N)cc3)nn1)=C\CC[C@@]1(C)O[C@@H]21
active: [1] -40.4% | [2] -43.3% | [3] -7.57% | [4] -44.8% | [5] 2.62% | [6] -56%
inactive: [7] 50.8% | [8] 51.5%

Cc1ccc(OCCn2c(C)nn(-c3ccc(Cl)cc3)c2=O)cc1
inactive: [1] 104% | [2] 99.8% | [3] 105% | [4] 106% | [5] 98.8% | [6] 95.5% | [7] 111% | [8] 117%

CNC(=O)Cc1nc(-c2cccc(NS(=O)(=O)c3c(F)cccc3F)c2F)c(-c2ccnc(Nc3ccccc3)n2)s1
active: [6] 9.43%
inactive: [1] 60.2% | [2] 103% | [3] 48.3% | [4] 66.8% | [5] 86.2% | [7] 84.6% | [8] 70.2%

CC(C(=O)n1cc(-c2ccccc2)c(-c2ccccc2)c1)c1ccccc1 (stereo not drawn)
inactive: [1] 93.4% | [2] 117% | [3] 104% | [4] 111% | [5] 100% | [6] 99.8% | [7] 104% | [8] 105%

COc1ncc(-c2ccc3ncnc(Nc4cccc(Cl)c4)c3c2)cc1NS(=O)(=O)CCN1CCOCC1
active: [1] -10.6% | [2] -4.07% | [5] 7.16%
inactive: [3] 11.8% | [4] 29.5% | [6] 29.7% | [7] 18.9% | [8] 26%

O=S(=O)(NCCCNc1cc(-c2cn(-c3ccccc3)nc2-c2cccc(O)c2)ccn1)c1ccc(Br)cc1
inactive: [1] 12.5% | [4] 10.7%
active: [2] 7.68% | [3] 9.98% | [5] 7.31% | [6] 9.44% | [7] -62.4% | [8] 7.88%

O=C(CCC(=O)OC1CCCC1)OC1CCCC1
inactive: [1] 94.1% | [2] 99.9% | [3] 100% | [4] 103% | [5] 95.2% | [6] 109% | [7] 101% | [8] 102%

COc1cccc(/C=C2\SC(N3CCN(c4ccccn4)CC3)=NC2=O)c1
inactive: [1] 95% | [2] 112% | [3] 108% | [4] 97.9% | [5] 94.8% | [6] 103% | [7] 99.4% | [8] 97.4%

Nc1c(C(=O)Nc2cccc(C(F)(F)F)c2)sc2nc3c(cc12)CCCCCC3
inactive: [2] 59.6% | [3] 31% | [4] 46% | [5] 20.4% | [7] 37.1% | [8] 30.1%
active: [1] -7% | [6] -18.1%

CC(C)N(Cc1ccc(CN(C(=O)CCl)C(C)C)cc1)C(=O)CCl
inactive: [2] 18.6% | [3] 27.2% | [5] 23.8% | [7] 93.8% | [8] 41.1%
active: [1] -14.8% | [4] 2.78% | [6] -67.4%

CC(=O)Nc1ccc2c(c1)/C(=C\C=C/c1ccc([N+](C)(C)C)cc1)c1ccccc1-2
inactive: [1] 41.4% | [2] 94.6% | [3] 96% | [4] 99% | [5] 60.4% | [6] 70.3% | [7] 114% | [8] 97.1%

O=C(O)C(Cc1ccccc1)N1C(=O)/C(=C/C(Cl)=C/c2ccc([N+](=O)[O-])cc2)SC1=S (stereo not drawn)
active: [1] 1.08% | [2] -28.1% | [3] -41.7% | [4] 5.12% | [6] -59.5% | [7] 3.58%
inactive: [5] 26.1% | [8] 14.8%

CCOC(=O)[C@H](CSSc1ncnc2cc[nH]c12)NC(=O)[C@@H](C)c1ccc2cc(OC)ccc2c1
inactive: [1] 23.3% | [2] 46.3% | [3] 24.4% | [4] 19.3% | [6] 11.1% | [7] 25.4% | [8] 23.5%
active: [5] 8.81%

O=C1NCC(c2cc3ccccc3[nH]c2=O)Nc2ccccc21 (stereo not drawn)
inactive: [1] 91% | [2] 96.3% | [3] 107% | [4] 102% | [5] 103% | [6] 92.6% | [7] 104% | [8] 103%

O=C(CN1CCN(c2cc3c(cc2F)c(=O)c(C(=O)O)cn3C2CC2)CC1)Nc1ccc(C(=O)/C=C/c2ccccc2)cc1
active: [2] 9.61% | [6] -83.6%
inactive: [1] 85.1% | [3] 19.2% | [4] 41% | [5] 12.5% | [7] 70.1% | [8] 25.3%
